Assay results from publication PMC7862700, “An all-to-all approach to the identification of sequence-specific readers for epigenetic DNA modifications on cytosine”.

How the values were obtained:
Test in all cases: DAPPL (digital affinity profiling via proximity ligation, sequencing); 10 mM Tris-HCl pH 7.5, 50 mM NaCl, 1 mM DTT, 4% glycerol, room temperature, 30 min; GST-TFs on glutathione beads, 16-mer random dsDNA library, 0.1% formaldehyde crosslink after washing; high values mean tight binding
FLI1 = molecular target: T1, FLI1 (Homo sapiens, UniProt Q01543 1-452); conditions: protein: recombinant; tags: N-terminal GST; dsDNA, one strand shown
T1 sequence: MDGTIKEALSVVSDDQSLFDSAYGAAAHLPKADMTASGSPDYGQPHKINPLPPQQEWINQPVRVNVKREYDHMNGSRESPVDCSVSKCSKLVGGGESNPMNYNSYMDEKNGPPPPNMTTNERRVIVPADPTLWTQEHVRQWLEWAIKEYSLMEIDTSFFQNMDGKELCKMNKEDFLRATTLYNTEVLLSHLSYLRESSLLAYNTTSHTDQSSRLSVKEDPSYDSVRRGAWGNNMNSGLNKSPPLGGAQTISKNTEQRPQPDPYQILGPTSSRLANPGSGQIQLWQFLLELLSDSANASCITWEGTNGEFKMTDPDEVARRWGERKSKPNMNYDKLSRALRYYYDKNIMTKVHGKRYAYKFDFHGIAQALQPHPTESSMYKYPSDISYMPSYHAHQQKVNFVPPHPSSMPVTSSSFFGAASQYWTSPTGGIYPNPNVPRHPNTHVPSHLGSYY
Procedure, shortened: (§1)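 GST fusions of human transcription factors were expressed in yeast and captured with glutathione beads. Once given DNA barcodes and pooled alongside a tag-only sample, they were incubated for 30 min at room temperature with 200 nmole of a random double-stranded 16-mer DNA library in Tris/NaCl/DTT/glycerol buffer, then washed, crosslinked (0.1% formaldehyde), proximity-ligated, PCR-amplified and sequenced on an Illumina NextSeq500. The binding signal of each hexamer is its read frequency for a factor divided by its frequency for the tag-only sample.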

ELK1 = molecular target: T2, ELK1 (Homo sapiens, UniProt P19419 1-428); conditions: protein: recombinant; tags: N-terminal GST; dsDNA, one strand shown
T2 sequence: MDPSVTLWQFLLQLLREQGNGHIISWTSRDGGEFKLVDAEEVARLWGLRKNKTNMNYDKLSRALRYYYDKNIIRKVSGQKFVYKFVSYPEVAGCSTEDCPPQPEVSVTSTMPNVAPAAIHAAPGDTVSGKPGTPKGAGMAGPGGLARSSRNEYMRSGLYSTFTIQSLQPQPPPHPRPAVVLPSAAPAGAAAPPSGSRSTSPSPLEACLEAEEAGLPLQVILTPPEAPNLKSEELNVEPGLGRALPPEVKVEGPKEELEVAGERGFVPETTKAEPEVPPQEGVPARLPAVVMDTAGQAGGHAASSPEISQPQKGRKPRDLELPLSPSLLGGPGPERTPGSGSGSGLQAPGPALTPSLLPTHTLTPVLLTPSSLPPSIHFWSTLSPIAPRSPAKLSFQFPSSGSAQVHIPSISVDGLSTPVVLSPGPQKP
Procedure, shortened: as §1

GABPA = molecular target: T3, GABPA (Homo sapiens, UniProt Q06546 1-454); conditions: protein: recombinant; tags: N-terminal GST; dsDNA, one strand shown
T3 sequence: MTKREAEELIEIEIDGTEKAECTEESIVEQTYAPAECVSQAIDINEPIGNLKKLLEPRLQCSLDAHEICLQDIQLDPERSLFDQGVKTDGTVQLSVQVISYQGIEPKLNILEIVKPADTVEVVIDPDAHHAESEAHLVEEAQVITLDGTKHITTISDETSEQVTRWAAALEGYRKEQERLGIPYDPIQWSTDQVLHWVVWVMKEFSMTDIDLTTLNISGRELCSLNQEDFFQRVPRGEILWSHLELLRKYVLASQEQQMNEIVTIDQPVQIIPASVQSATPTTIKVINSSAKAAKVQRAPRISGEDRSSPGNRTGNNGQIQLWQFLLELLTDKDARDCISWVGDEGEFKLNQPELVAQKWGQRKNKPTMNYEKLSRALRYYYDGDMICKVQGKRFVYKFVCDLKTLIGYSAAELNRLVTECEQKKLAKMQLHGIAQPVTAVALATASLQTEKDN
Procedure, shortened: as §1

ERG = molecular target: T4, ERG (Homo sapiens, UniProt P11308 1-479); conditions: protein: recombinant; tags: N-terminal GST; dsDNA, one strand shown
T4 sequence: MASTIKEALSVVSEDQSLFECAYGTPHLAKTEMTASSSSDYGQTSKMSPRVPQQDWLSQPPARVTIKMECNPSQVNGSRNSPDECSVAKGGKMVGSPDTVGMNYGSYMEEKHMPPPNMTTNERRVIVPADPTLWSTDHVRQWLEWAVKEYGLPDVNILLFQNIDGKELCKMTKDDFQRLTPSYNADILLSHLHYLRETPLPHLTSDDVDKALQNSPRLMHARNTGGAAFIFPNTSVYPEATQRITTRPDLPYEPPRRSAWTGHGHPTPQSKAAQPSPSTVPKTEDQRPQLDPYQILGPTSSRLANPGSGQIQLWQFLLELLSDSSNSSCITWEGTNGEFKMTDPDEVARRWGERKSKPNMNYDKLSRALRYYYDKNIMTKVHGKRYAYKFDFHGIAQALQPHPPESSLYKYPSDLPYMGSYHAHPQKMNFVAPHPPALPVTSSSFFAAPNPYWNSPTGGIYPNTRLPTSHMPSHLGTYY
Procedure, shortened: as §1

ELF1 = ELF1 (Homo sapiens, UniProt P32519 1-619); conditions: protein: recombinant; tags: N-terminal GST; dsDNA, one strand shown
ELF1, sequence (P32519 whole entry): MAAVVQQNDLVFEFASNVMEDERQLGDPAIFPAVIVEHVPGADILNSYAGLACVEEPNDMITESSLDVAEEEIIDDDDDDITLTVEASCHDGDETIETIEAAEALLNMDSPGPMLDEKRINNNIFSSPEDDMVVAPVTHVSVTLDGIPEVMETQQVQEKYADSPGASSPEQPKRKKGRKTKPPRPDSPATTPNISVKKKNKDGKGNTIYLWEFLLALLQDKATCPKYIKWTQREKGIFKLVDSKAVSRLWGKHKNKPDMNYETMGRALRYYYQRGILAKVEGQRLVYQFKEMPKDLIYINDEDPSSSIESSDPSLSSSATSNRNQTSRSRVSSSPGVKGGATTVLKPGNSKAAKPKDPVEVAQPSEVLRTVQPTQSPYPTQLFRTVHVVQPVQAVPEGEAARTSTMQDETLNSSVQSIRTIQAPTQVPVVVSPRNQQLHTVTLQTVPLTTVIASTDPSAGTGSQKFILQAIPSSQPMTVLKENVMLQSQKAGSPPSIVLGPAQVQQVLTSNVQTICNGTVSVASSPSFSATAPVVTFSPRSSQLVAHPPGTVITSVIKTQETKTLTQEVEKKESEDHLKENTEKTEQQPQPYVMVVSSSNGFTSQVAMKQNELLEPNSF
Procedure, shortened: as §1

EHF = molecular target: T5, EHF (Homo sapiens, UniProt Q9NZC4 1-300); conditions: protein: recombinant; tags: N-terminal GST; dsDNA, one strand shown
T5 sequence: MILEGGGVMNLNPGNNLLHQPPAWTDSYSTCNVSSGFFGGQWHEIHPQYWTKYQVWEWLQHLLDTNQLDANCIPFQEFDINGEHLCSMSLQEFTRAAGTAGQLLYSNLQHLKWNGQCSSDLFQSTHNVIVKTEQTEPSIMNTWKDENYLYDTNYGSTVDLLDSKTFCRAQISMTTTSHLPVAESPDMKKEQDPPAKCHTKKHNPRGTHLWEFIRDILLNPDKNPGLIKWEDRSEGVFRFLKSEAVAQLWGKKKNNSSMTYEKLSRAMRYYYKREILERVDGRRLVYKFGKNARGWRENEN
Procedure, shortened: as §1

SPI1 = SPI1 (Homo sapiens, UniProt P17947 1-270); conditions: protein: recombinant; tags: N-terminal GST; dsDNA, one strand shown
Procedure, shortened: as §1

SPIB = SPIB (Homo sapiens, UniProt Q01892 1-262); conditions: protein: recombinant; tags: N-terminal GST; dsDNA, one strand shown
SPIB, sequence (Q01892 whole entry): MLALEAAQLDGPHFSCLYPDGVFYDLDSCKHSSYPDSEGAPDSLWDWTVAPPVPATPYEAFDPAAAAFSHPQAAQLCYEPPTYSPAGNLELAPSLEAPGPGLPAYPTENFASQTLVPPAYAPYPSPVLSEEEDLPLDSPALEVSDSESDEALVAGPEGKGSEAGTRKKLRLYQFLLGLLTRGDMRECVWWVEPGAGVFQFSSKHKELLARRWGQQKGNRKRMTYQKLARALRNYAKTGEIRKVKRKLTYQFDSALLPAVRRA
Procedure, shortened: as §1

ELK3 = molecular target: T6, ELK3 (Homo sapiens, UniProt P41970 1-407); conditions: protein: recombinant; tags: N-terminal GST; dsDNA, one strand shown
T6 sequence: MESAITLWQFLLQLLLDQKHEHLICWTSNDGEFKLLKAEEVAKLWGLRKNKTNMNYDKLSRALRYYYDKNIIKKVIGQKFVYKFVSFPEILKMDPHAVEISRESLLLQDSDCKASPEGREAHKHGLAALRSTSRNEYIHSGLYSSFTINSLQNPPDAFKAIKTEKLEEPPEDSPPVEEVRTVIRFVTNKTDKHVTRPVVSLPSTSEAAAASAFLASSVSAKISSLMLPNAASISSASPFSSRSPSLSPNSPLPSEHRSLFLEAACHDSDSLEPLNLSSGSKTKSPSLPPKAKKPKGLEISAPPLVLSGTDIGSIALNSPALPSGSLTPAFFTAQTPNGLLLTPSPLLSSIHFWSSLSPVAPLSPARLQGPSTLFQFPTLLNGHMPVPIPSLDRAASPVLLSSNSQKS
Procedure, shortened: as §1

FEV = molecular target: T7, FEV (Homo sapiens, UniProt Q99581 1-238); conditions: protein: recombinant; tags: N-terminal GST; dsDNA, one strand shown
T7 sequence: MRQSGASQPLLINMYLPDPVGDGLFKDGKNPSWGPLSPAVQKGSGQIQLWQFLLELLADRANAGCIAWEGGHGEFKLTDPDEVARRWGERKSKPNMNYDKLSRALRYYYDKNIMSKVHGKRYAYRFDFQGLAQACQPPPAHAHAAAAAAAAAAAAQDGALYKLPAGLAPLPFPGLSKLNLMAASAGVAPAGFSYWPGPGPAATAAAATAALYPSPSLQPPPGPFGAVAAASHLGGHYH
Procedure, shortened: as §1

ETV5 = ETV5 (Homo sapiens, UniProt P41161 1-510); conditions: protein: recombinant; tags: N-terminal GST; dsDNA, one strand shown
ETV5, sequence (P41161 whole entry): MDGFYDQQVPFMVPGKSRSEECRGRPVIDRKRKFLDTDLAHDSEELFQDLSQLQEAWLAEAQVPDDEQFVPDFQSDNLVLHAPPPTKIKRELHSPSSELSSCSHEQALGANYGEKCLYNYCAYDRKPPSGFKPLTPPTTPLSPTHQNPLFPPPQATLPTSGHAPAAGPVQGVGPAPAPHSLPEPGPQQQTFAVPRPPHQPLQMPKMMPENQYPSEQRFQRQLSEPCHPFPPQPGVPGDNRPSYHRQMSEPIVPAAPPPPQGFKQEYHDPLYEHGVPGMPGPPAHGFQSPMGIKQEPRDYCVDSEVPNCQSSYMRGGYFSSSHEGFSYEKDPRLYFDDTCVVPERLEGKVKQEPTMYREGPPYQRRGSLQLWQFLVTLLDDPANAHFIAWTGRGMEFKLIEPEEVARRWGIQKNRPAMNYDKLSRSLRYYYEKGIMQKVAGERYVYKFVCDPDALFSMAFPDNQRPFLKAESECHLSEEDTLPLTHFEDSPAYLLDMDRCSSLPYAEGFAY
Procedure, shortened: as §1

HSF1 = HSF1 (Homo sapiens, UniProt Q00613 1-529); conditions: protein: recombinant; tags: N-terminal GST; chain copies: 3; dsDNA, one strand shown
HSF1, sequence (Q00613 whole entry): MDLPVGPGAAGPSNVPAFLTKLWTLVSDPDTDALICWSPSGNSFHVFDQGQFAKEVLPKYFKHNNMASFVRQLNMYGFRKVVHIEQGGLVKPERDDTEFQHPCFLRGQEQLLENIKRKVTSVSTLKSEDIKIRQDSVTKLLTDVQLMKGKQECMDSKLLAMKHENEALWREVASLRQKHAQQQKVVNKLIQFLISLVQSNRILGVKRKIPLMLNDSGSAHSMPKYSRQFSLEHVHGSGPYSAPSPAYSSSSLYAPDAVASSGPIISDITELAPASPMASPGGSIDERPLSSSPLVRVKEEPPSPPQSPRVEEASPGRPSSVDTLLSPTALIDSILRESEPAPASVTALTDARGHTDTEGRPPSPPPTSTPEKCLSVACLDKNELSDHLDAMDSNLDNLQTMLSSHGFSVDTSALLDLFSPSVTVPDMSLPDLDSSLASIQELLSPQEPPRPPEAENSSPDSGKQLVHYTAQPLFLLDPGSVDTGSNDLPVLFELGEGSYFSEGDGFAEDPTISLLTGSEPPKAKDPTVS
Procedure, shortened: as §1

SPIC = molecular target: T8, SPIC (Homo sapiens, UniProt Q8N5J4 1-248); conditions: protein: recombinant; tags: N-terminal GST; dsDNA, one strand shown
T8 sequence: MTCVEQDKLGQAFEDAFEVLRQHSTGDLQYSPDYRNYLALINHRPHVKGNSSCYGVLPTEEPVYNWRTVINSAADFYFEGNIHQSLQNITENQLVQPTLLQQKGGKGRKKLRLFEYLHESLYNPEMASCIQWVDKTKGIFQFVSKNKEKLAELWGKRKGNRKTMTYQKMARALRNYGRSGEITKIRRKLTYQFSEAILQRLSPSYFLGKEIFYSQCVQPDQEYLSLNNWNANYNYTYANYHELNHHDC
Procedure, shortened: as §1

ELF4 = ELF4 (Homo sapiens, UniProt Q99607 1-663); conditions: protein: recombinant; tags: N-terminal GST; dsDNA, one strand shown
ELF4, sequence (Q99607 whole entry): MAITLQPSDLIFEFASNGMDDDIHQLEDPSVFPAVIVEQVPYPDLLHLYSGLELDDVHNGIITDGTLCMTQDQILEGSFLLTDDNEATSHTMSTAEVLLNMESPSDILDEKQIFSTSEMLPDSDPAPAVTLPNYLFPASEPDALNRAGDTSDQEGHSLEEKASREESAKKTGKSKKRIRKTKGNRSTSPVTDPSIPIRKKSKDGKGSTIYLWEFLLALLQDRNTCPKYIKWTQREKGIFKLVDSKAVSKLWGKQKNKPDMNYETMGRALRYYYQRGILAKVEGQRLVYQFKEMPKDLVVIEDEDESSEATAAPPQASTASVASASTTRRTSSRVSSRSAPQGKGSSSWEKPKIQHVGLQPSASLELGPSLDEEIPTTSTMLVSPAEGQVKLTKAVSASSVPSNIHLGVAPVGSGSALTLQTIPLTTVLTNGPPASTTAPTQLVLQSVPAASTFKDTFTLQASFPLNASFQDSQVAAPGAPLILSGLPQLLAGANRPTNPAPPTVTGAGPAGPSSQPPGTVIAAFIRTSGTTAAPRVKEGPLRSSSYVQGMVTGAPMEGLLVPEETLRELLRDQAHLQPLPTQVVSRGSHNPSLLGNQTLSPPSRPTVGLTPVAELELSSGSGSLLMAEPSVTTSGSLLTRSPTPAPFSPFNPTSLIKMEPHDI
Procedure, shortened: as §1

ELK4 = molecular target: T9, ELK4 (Homo sapiens, UniProt P28324-2 1-405); conditions: protein: recombinant; tags: N-terminal GST; dsDNA, one strand shown
T9 sequence: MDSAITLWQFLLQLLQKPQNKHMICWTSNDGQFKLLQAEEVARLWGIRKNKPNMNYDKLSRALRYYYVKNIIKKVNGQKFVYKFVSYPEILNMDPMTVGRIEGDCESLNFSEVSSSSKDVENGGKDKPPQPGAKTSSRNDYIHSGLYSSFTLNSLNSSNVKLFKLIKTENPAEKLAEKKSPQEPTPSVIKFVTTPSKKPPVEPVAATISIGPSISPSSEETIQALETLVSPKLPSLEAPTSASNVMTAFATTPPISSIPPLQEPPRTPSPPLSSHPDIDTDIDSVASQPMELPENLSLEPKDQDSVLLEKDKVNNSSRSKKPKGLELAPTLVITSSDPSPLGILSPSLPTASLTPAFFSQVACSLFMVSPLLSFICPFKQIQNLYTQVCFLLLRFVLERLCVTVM
Procedure, shortened: as §1

ETV2 = molecular target: T10, ETV2 (Homo sapiens, UniProt O00321 1-342); conditions: protein: recombinant; tags: N-terminal GST; dsDNA, one strand shown
T10 sequence: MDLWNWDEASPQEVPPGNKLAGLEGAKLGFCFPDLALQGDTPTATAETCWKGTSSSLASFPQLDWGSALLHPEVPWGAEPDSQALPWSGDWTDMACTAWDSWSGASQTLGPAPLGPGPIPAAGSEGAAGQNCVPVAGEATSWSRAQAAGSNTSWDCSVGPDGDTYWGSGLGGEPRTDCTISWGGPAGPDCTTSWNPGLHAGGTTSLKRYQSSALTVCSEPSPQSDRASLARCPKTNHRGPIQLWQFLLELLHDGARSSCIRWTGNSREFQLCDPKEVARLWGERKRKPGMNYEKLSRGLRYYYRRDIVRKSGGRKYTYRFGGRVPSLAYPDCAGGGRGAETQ
Procedure, shortened: as §1

ELF3 = molecular target: T11, ELF3 (Homo sapiens, UniProt P78545 1-371); conditions: protein: recombinant; tags: N-terminal GST; dsDNA, one strand shown
T11 sequence: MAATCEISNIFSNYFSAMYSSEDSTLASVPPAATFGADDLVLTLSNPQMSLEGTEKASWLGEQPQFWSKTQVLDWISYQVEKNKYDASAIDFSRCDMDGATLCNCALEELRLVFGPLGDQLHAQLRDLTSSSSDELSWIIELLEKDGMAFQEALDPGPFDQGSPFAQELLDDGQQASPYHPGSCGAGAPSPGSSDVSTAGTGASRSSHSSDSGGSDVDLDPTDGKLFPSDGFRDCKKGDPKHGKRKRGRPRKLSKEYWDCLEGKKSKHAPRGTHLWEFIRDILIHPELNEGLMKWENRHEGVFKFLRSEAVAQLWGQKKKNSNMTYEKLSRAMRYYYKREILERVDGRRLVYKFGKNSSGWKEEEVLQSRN
Procedure, shortened: as §1

CRX = CRX (Homo sapiens, UniProt O43186 1-299); conditions: protein: recombinant; tags: N-terminal GST; dsDNA, one strand shown
CRX, sequence (O43186 whole entry): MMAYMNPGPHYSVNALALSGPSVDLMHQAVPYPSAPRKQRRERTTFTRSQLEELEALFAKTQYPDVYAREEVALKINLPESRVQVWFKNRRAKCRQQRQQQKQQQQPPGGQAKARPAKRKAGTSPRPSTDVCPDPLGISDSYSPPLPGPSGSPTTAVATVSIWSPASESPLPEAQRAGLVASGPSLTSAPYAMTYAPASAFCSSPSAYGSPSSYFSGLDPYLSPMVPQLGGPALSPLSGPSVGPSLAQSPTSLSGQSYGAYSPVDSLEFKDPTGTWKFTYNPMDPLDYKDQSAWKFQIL
Procedure, shortened: as §1

ETV1 = ETV1 (Homo sapiens, UniProt P50549 1-477); conditions: protein: recombinant; tags: N-terminal GST; dsDNA, one strand shown
ETV1, sequence (P50549 whole entry): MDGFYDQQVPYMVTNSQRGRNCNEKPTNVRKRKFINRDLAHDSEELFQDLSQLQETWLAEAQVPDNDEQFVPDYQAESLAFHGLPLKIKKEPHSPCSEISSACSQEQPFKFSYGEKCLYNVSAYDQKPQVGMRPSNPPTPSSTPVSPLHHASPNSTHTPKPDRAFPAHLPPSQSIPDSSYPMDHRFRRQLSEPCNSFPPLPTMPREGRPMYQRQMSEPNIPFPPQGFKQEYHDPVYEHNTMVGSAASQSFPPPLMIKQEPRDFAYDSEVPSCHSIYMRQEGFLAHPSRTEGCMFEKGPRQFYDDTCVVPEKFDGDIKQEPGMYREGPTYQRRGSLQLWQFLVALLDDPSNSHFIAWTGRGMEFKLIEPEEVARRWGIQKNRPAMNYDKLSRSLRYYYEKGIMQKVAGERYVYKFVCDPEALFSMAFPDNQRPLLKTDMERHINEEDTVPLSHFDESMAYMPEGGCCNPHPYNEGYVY
Procedure, shortened: as §1

Sequence: ATATAG
- binding signal (FLI1): 1.15 fold enrichment (6-mer frequency, TF over GST control)
- binding signal (ELK1): 1.17 fold enrichment (6-mer frequency, TF over GST control)
- binding signal (GABPA): 1.29 fold enrichment (6-mer frequency, TF over GST control)
- binding signal (ERG): 1.19 fold enrichment (6-mer frequency, TF over GST control)
- binding signal (ELF1): 1.17 fold enrichment (6-mer frequency, TF over GST control)
- binding signal (EHF): 1.22 fold enrichment (6-mer frequency, TF over GST control)
- binding signal (SPI1): 1.2 fold enrichment (6-mer frequency, TF over GST control)
- binding signal (SPIB): 1.2 fold enrichment (6-mer frequency, TF over GST control)
- binding signal (ELK3): 1.23 fold enrichment (6-mer frequency, TF over GST control)
- binding signal (FEV): 1.1 fold enrichment (6-mer frequency, TF over GST control)
- binding signal (ETV5): 1.24 fold enrichment (6-mer frequency, TF over GST control)
- binding signal (HSF1): 1.19 fold enrichment (6-mer frequency, TF over GST control)
- binding signal (SPIC): 1.2 fold enrichment (6-mer frequency, TF over GST control)
- binding signal (ELF4): 1.09 fold enrichment (6-mer frequency, TF over GST control)
- binding signal (ELK4): 1.19 fold enrichment (6-mer frequency, TF over GST control)
- binding signal (ETV2): 1.07 fold enrichment (6-mer frequency, TF over GST control)
- binding signal (ELF3): 1.28 fold enrichment (6-mer frequency, TF over GST control)
- binding signal (CRX): 1.26 fold enrichment (6-mer frequency, TF over GST control)
- binding signal (ETV1): 1.17 fold enrichment (6-mer frequency, TF over GST control)
